ERK EGF inh = qHTS Assay for Inhibitors of the ERK Signaling Pathway using a Homogeneous Screening Assay; Stimulation with EGF; HEK293-V1b, EGF-stimulated phospho-ERK AlphaScreen; Potency, µM (titrated, usually from 11.5 µM), inactives show at the highest dose activity change, negative = inhibition, actives largely listed as inhibitors; 0.41% of 130,000 active; AID 1454, 2008;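 note: plate controls were stimulated vehicle wells for no effect and unstimulated vehicle basal for full effect; nearly all actives have a fitted effect of over 55% in size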
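Stably V1b-transfected HEK293 cells; 30 min compound, then EGF 25 nM final for 5 min at 37C; 10 min lysis; phospho-ERK by AlphaScreen after 5 hr beads at room temperature.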
HTT aggregate = qHTS Multiplex Assay to Identify Dual Action Probes in a Cell Model of Huntington: Aggregate Formation (GFP). PC12 HttQ103-GFP aggregates, Acumen cytometry, 40 h. Potency, µM (series often up to 46.1 µM), inactives show at the top dose activity change, negative = inhibition, actives largely listed as inhibitors. 1.1% of 220,000 active; note: % is set by controls: 0 for no effect and ±100 for the full control effect; nearly all actives have a fitted effect of over 60% in size
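Steps: seed 1500 PC12 HTTQ103-GFP cells/well; add tebufenozide, 100 nM final; add compound titration; add ATPLite reagent; quantify GFP aggregates by laser scanning cytometry.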
HTT ATP protect = qHTS Multiplex Assay to Identify Dual Action Probes in a Cell Model of Huntington: Cytoprotection (ATP) | PC12 HTT-Q103 induced, cytoprotection, ATP luminescence, 40 h | Potency, µM (doses to about 56.4 µM), for inactives: cytoprotection (ATP increase), usual class: activators | 0.14% of 230,000 active | AID 1471, 2008; note: % of control where 0% means no effect; nearly all actives have a fitted effect of over 45% in size
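PC12 cells stably carrying ecdysone-inducible Htt exon 1 (Q103)–GFP were induced with 100 nM tebufenozide (final) alongside library compounds in a dose series. Cytoprotection was scored as retained ATP by ATPlite luminescence.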
An asterisk follows results filed as active; ? = inconclusive; . = no result shown; [ ] = another dose, or the depositor's remark. Sampled rows, rich in hits. Any-hit rate of the full collection: about 1.4%. Calls come from the whole dose curve; as a rule, active = well fitted curve in the direction sought with a large enough effect; inconclusive = small, poorly fitted or top-dose-only effect, or another doubt; inactive = no such curve, though single readings can be large; an effect the other way counts as inactive or inconclusive. Potency is the fitted concentration of half-maximal effect.

SMILES | ERK EGF inh | HTT aggregate | HTT ATP protect
CCN(CC)C(=O)COc1ccc(-c2nnc(N3CCCCC3)c3ccccc23)cc1 | . | -11% | 4%[0.074 µM]
CCOC(=O)c1ccccc1NS(=O)(=O)c1ccc(OCC)cc1 | . | 11µM* | -44%[10 µM]
O=C(OC1Cc2c(O)cc(O)cc2OC1c1cc(O)c(O)c(O)c1-c1c(C2Oc3cc(O)cc(O)c3CC2OC(=O)c2cc(O)c(O)c(O)c2)cc(O)c(O)c1O)c1cc(O)c(O)c(O)c1 (configuration not stated) | 17% | . | .
CC(=O)Nc1nc(COc2ccccc2)cs1 | . | 12% | -14%
CC(C)c1ccc(S(=O)(=O)/N=C2/C=C(Sc3ncn[nH]3)C(=O)c3ccccc32)cc1 | 5% | 3.5µM* | -98%[10 µM]
O=c1c2cc(Br)ccc2nc(-c2cccc(C(F)(F)F)c2)n1O | . | ? | -73%
CC(C)CO/N=C1/C[C@@H](O)[C@@H](O)[C@@H]2[C@@H]3C(=O)N(c4cccc(Oc5ccccc5)c4)C(=O)[C@H]3CC[C@@H]12 | . | . | -18%[10 µM]
CCc1nc(NCc2ccccn2)c2oc3ccccc3c2n1 | ? | 13µM* | -40%[0.074 µM]
Cc1cccc(Nc2ncnc3ccc(Br)cc23)c1 | 1.8µM* | -44%[9.22 µM] | -2%
CC[C@H]1[C@@H]2C=C[C@@H]3[C@H]4C/C=C\C(=O)NCCC[C@@H]5NC(=O)C(=C5O)C(=O)CC[C@@H]4C[C@@H]3[C@H]2C[C@H]1C | . | . | -184%
COc1ccccc1CN1CCC2(CC1)CCN(C(=O)c1cccn1C)CC2 | 6% | . | 2%
CC12C=C(/C=C/c3ccc(C(F)(F)F)cc3)C(C)(C1)C(c1ccc(C(F)(F)F)cc1)CC2=O (configuration not stated) | . | . | -7%[10 µM]
CCCCCCCCCCCCCCCC[N+](C)(C)CC | . | 14µM* | -98%
Cc1nc(Nc2ccc(C(=O)O)cc2)nc(Nc2ccc(C(=O)O)cc2)c1[N+](=O)[O-] | 6% | 14% | 17%[10 µM]
N#CCCN(C(=O)CCl)c1cccc(Cl)c1 | 6% | 18µM* | -116%
COc1ccccc1N1CCN(Cc2ccc(OC)c(OC)c2OC)CC1 | . | -6% | -23%
CCC(C)[C@H](NC(=O)Nc1ccc(C)cc1C)C(=O)O (some centres not stated) | -17%[57.5 µM] | -18%[9.22 µM] | 29%[10 µM]
COc1ccc(-n2c(=O)c(-c3ccc(Cl)cc3)nc3cnc(N(C)C)nc32)cc1 | . | . | 16%
Cc1c(Cl)sn(-c2ccc(Cl)cc2)c1=O | -2% | 16%[9.22 µM] | -13%
Cc1ccccc1-c1cc(-n2ccnc2)ncn1 | 25% | . | 3%
CC/C=C/C#N | . | . | -7%
COc1ccc(CCNc2cc(N3CCN(C(=O)c4ccc(C)cc4)CC3)ccc2[N+](=O)[O-])cc1OC | ? | -10% | 4%[10 µM]
CC(=O)O[C@H]1CC[C@@]2(C)[C@@H](CC[C@H]3[C@H]2CC(=O)[C@@]2(C)[C@@H]3C[C@H]3CC(C)=CC(=O)[C@H]32)C1 | . | . | -4%[10 µM]
O=C1c2cccc3c([N+](=O)[O-])ccc(c23)C(=O)N1c1nccs1 | . | 13µM* | -100%
COn1c2c(c3c4nonc4ccc31)CCCC2 | . | ? | 4%
SMILES | ERK EGF inh | HTT aggregate | HTT ATP protect
Nc1nc(NCC2CCC(CNS(=O)(=O)c3cccc4ccccc34)CC2)nc2ccccc12 (configuration not stated) | . | . | -89%
COC(=O)[C@@]1(Cc2ccc(F)cc2)[C@@H]2C(=CC(=O)[C@H]2CC(=O)C(=O)N2CCCC2)CN1C(=O)c1ccccc1 | 4% | . | -32%
C[C@@H](C(=O)O)c1cccc(C(=O)c2ccccc2)c1 | 6%[25.7 µM] | 11% | ?
CC1=C(C(=O)OCC(C)C)C(c2cccc(F)c2)N2C(=O)C(C)SC2=N1 (configuration not stated) | . | 4% | 12%[10 µM]
CCCC(=O)NC(c1cccs1)c1cc([N+](=O)[O-])c2cccnc2c1O (configuration not stated) | -2% | 11µM* | 8%[10 µM]
O=C1c2ccccc2C(=O)c2c(Nc3ccc4c5c(cccc35)C(=O)c3ccccc3-4)cccc21 | . | . | -6%[10 µM]
CC(=O)CCS(=O)(=O)c1ccc(Oc2ccc(S(=O)(=O)CCC(C)=O)cc2)cc1 | 6% | ? | 24%[10 µM]
COC(=O)[C@@H]1C[C@@]1(C)[C@@H](NC(=O)OCc1ccccc1)c1ccccc1 | -3% | . | -18%
Cc1ccc(-c2noc(CCC(=O)NC3CCN(Cc4ccccc4)CC3)n2)cc1 | . | ? | -4%
N#Cc1nc(Cc2ccccc2)oc1NCc1ccccc1Cl | . | 8.9µM* | -3%
Cc1cc(C)nc(N/N=C2/CCCC/C2=C\c2ccccc2)n1 | 4% | 4.5µM* | -55%[10 µM]
Cc1cc(/C=N/n2c(COc3ccccc3)nc3ccccc3c2=O)c(O)c([N+](=O)[O-])c1 | -3% | 10µM* | 41%[10 µM]
O=C(/C=C/c1cc2ccccc2o1)c1ccccc1O | ? | 21%[9.22 µM] | 11%[10 µM]
CC1CCN(CC(CS(=O)(=O)c2ccc([N+](=O)[O-])cc2)N2CCC(C)CC2)CC1 (configuration not stated) | ? | 15%[9.22 µM] | -10%[10 µM]
COC(=O)c1cc(OC)c(OC)cc1NC(=O)C1CCC(=O)N1S(=O)(=O)c1ccc(C)cc1 (configuration not stated) | . | 3.2µM* | -25%
Cc1cccc(-c2ccc(-c3cc(=O)oc4cc(C)cc(C)c34)cc2)c1 | . | . | -34%
Cc1cc2c(Nc3ccccc3)ncnc2s1 | 14µM* | -12%[9.22 µM] | -42%[1.9 µM]
BrC/C=C/CBr | . | . | -10%
COc1cc2c(cc1OC)[C@H](C)N(CC1C(=O)O[C@@H]3C[C@@]4(C)CCC[C@H](C)[C@@]45OC5[C@H]13)CC2 (some centres not stated) | -6% | . | 8.9µM*
CCc1ccc(C(=O)c2cncc(Br)c2)cc1 | . | 20µM* | 5%
C=CCN(CC=C)C(=S)NC(=O)c1ccc(OC)cc1 | 13% | . | .
OCc1ccc(-c2ccc(-c3ccc(CO)s3)o2)s1 | . | . | -204%
CCC(C)Nc1nc(C)nc2c1oc1ccccc12 (configuration not stated) | 18%[57.5 µM] | 34%[9.22 µM] | ?
COc1ccccc1OC[C@H](O)COC(N)=O | 6%[25.7 µM] | 10%[20.6 µM] | ?
CCOC(=O)C(C)Sc1nc2c(c(-c3cccs3)c1C#N)CCC2 (configuration not stated) | ? | 18% | .
SMILES | ERK EGF inh | HTT aggregate | HTT ATP protect
O=[N+]([O-])c1ccc(Oc2cccc3cccnc23)c([N+](=O)[O-])c1 | ? | 22µM* | .
Cc1ccc(OCC(=O)Nc2ccc(N3CCN(C(=O)c4ccc(C)cc4)CC3)cc2)cc1 | 7% | 37%[9.22 µM] | 39%[10 µM]
O=C(O)c1ccc(N=NNc2cccc([N+](=O)[O-])c2)cc1 | -3% | 5% | -44%
CC(O)C(N)C(=O)O (configuration not stated) | . | -21% | ?
Cc1ccccc1CNC(=O)c1ccccc1C | . | -5% | -1%[10 µM]
O=Cc1s/c(=N\S(=O)(=O)c2ccccc2)n(CCCCl)c1Cl | 22µM* | 5µM* | -178%
CCN1CCCC1Cn1c(-c2ccccc2)nc2c(N3CCOCC3)nc(C)nc21 (configuration not stated) | -2% | . | 21%
Cc1cc(Nc2ccccc2)nc(NCc2ccccc2)n1 | 6% | 6.3µM* | 7%[10 µM]
CC1=C2[C@@H]([C@H](C)CC[C@H]2/C=C(\C)C(=O)O)[C@H](O)C1 | . | . | 0%
CC1=NN(c2ccccc2)C(=O)/C1=C/C=C/c1ccc(N(C)C)cc1 | 7.1µM* | ? | -2%[10 µM]

Source: PubChem
